IDE exosite inh: insulin-degrading enzyme (human) exo-site inhibition; P14735; purified IDE, FL-6b probe fluorescence polarization; hits give low values; z-score at 20 µM; actives 6.3% (n = 17,000);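 active means z-score of -3 or lower, meaning strong loss of probe binding signal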;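 further: His-tagged human IDE residues 42-1019 made in E. coli with 30 nM FL-6b probe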
Target sequence (P14735 42-1019 limits assumed): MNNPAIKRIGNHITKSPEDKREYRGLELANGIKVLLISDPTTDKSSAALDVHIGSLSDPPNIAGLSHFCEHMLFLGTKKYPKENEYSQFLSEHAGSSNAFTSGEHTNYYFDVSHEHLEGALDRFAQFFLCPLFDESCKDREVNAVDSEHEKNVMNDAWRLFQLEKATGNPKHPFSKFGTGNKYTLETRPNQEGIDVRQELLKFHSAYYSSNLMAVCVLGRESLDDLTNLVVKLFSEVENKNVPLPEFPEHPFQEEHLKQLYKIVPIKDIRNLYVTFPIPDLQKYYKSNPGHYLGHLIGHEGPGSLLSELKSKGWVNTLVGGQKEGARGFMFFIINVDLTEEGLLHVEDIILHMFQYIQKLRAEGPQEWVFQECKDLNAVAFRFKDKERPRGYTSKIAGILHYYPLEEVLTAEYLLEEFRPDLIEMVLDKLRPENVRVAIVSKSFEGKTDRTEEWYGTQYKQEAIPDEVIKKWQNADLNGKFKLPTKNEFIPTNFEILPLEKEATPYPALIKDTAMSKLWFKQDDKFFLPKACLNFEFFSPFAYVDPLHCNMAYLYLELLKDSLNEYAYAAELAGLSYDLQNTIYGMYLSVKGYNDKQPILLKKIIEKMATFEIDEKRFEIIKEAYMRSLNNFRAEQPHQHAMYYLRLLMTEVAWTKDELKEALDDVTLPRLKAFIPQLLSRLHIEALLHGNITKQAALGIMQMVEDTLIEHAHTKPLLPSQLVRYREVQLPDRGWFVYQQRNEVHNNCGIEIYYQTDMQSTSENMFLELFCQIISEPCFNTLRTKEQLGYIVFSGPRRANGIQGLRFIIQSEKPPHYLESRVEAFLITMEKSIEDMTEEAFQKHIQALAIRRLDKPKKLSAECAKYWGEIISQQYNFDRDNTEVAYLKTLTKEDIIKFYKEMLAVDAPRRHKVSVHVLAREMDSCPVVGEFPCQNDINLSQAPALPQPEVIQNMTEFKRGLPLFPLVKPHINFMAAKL
Of the large screens only hits and unclear results are named; the others gave an inactive call. The sample as a whole holds a higher share of hits than the screen did.

CC(C)NC(=O)N1CCCCN2[C@@H](CO)[C@H](c3ccc(C#Cc4ccccc4F)cc3)[C@@H]2C1	IDE exosite inh -12.7
Cc1cccc(S(=O)(=O)N2C[C@H]3[C@@H](c4ccccc42)[C@@H](CO)N3C(=O)c2ccccc2)c1	none
CNC(=O)C[C@H]1CC[C@H]2[C@@H](COC[C@H](O)CN2Cc2ccccc2F)O1	none
C/C=C/c1ccc([C@@H]2[C@@H](C#N)N(C(=O)CN3CCOCC3)[C@H]2CO)cc1	none
COCC(=O)N1CCC2(CC1)CN(Cc1ccccc1Cl)[C@@H](CO)c1[nH]c3cc(OC)ccc3c12	IDE exosite inh -3.6
CO[C@H]1CN(C)C(=O)c2cc(NC(=O)c3cnccn3)ccc2OC[C@@H](C)NC[C@H]1C	none
COc1cc(CN2CC3(CCN(C(=O)Nc4c(C)noc4C)CC3)c3c(n(C)c4cc(OC)ccc34)[C@H]2CO)cc(OC)c1	IDE exosite inh -3.4
COc1ccccc1-c1ccc([C@@H]2[C@@H](C#N)N(C(=O)C3CCCCC3)[C@@H]2CO)cc1	IDE exosite inh -14
N#C[C@H]1[C@H](c2ccc(-c3cncnc3)cc2)[C@H](CO)N1C(=O)CN1CCOCC1	none
COc1ccccc1-c1ccc([C@H]2[C@@H](CO)N3CCCCN(C(=O)CN4CCOCC4)C[C@H]23)cc1	none
CN(C)C(=O)c1cccc(-c2ccc([C@H]3[C@@H](CO)N(C(=O)C4CC4)[C@H]3C#N)cc2)c1	none
Cc1noc(C)c1S(=O)(=O)N(C)C[C@@H]1Oc2c(NC(=O)c3ccc(-c4nccs4)cc3)cccc2C(=O)N([C@@H](C)CO)C[C@@H]1C	none
Cn1cnc(S(=O)(=O)N2[C@@H]3CNC[C@H]2C3c2ccc(-c3cccnc3)cc2)c1 (stereo partly specified)	none
O=C(Cc1ccccn1)N1CC(=O)N2[C@H](CO)[C@H](c3ccc(C#CC4CCCCC4)cc3)[C@@H]2C1	none
CN(C)CC(=O)N[C@H]1CC[C@H](CCNC(=O)C2CCC2)O[C@@H]1CO	none
COCC(=O)NC[C@@H]1[C@@H](c2ccccc2)[C@@H](CO)N1C(C)=O	none
O=C(C1CCOCC1)N1CC(=O)N2[C@H](C1)[C@H](c1ccc(/C=C/c3ccccc3)cc1)[C@@H]2CO	IDE exosite inh -3.3
O=C(c1ccncc1)N1CCCCN2[C@@H](CO)[C@H](c3ccc(-c4ccccc4)cc3)[C@@H]2C1	none
O=C(Nc1ccc(F)cc1)N1CCCCN2[C@H](C1)[C@@H](c1ccc(C#Cc3ccccc3)cc1)[C@@H]2CO	none
N#C[C@H]1[C@H](c2ccc(-c3ccccc3F)cc2)[C@@H](CO)N1C(=O)C1CC1	IDE exosite inh -4.5
COc1ccc2c3c([nH]c2c1)[C@@H](CO)N(Cc1ccccn1)CC31CCN(C(C)=O)CC1	IDE exosite inh -3.6
CCCNC(=O)C[C@@H]1CC[C@H]2[C@@H](COc3ccc(NC(=O)CC)cc3C(=O)N2C)O1	none
O=C(C[C@@H]1CC[C@H](NC(=O)C2CC2)[C@@H](CO)O1)Nc1ccccc1	none
COCC(=O)N1CCC2(CC1)CN(Cc1ccccc1Cl)[C@H](CO)c1[nH]c3cc(OC)ccc3c12	none
COc1cccc(-c2ccc([C@@H]3[C@H]4CN(C(=O)CN5CCOCC5)CC(=O)N4[C@H]3CO)cc2)c1	IDE exosite inh -5.5
CO[C@H]1CN(C)C(=O)c2ccc(NS(=O)(=O)c3c(C)noc3C)cc2OC[C@H](C)NC[C@@H]1C	none
O=C(CN1CCOCC1)N1CCCCN2[C@H](CO)[C@@H](c3ccc(-c4ccccc4F)cc3)[C@@H]2C1	IDE exosite inh -3.6
CN(C)C(=O)c1cccc(-c2ccc([C@@H]3[C@@H](CO)N4C(=O)CN(C(=O)C5CCCCC5)C[C@@H]34)cc2)c1	none
COc1cccc(C#Cc2ccc([C@H]3[C@@H](CO)N4C(=O)CN(C(=O)c5ccncc5)C[C@H]34)cc2)c1	IDE exosite inh -8.4
CC(C)C#Cc1ccc([C@H]2[C@H](CO)N3C(=O)CN(C(=O)Cc4ccccc4)C[C@@H]23)cc1	none
N#C[C@H]1[C@H](c2ccccc2C2=CCCCC2)[C@@H](CO)N1S(=O)(=O)c1ccccc1	none
O=C(Nc1ccc(F)cc1)N1CC(=O)N2[C@H](CO)[C@@H](c3ccc(-c4ccccc4)cc3)[C@H]2C1	none
CC(=O)NC[C@@H]1[C@H](c2ccc(-c3ccccc3F)cc2)[C@@H](CO)N1C(=O)C1CC1	none
COc1ccc(S(=O)(=O)N2CCCCN3[C@H](C2)[C@@H](c2ccc(C#CC(C)C)cc2)[C@@H]3CO)cc1	none
Cc1ccc(-c2ccc([C@@H]3[C@@H](CO)N4C(=O)CN(C(=O)Nc5ccc(F)cc5)C[C@H]34)cc2)cc1	none
Cc1noc(C)c1S(=O)(=O)N(C)C[C@@H]1OCCCC[C@H](C)Oc2ccc(NS(=O)(=O)c3cn(C)cn3)cc2C(=O)N([C@H](C)CO)C[C@@H]1C	none
CC(C)NC(=O)N1CCCCN2[C@H](CO)[C@H](c3ccc(C#Cc4ccccc4)cc3)[C@@H]2C1	IDE exosite inh -9.76
CCCNC(=O)N1[C@H](CO)[C@@H]2c3ccccc3N(C(=O)c3ccncc3)C[C@@H]21	none
O=C(NC1CCCC1)N1CCCCN2[C@H](CO)[C@@H](c3ccc(/C=C/c4ccccc4)cc3)[C@H]2C1	IDE exosite inh -4.2
Cc1ccc(S(=O)(=O)N[C@H]2C=C[C@H](CC(=O)NCc3ccc(Cl)c(Cl)c3)O[C@H]2CO)cc1	none
CN(C[C@H]1N[C@@H](CO)[C@@H]1c1ccc(C2=CCCC2)cc1)C(=O)c1ccccn1	none
CCS(=O)(=O)N1CCCCN2[C@H](C1)[C@@H](c1ccc(-c3cccc(C#N)c3)cc1)[C@@H]2CO	none
COCC(=O)N1CC(=O)N2[C@H](CO)[C@H](c3ccc(C#CC(C)C)cc3)[C@@H]2C1	none
CS(=O)(=O)N1CC(=O)N2[C@H](CO)[C@H](c3ccc(C#Cc4cccc(F)c4)cc3)[C@@H]2C1	IDE exosite inh -9
Cc1ccccc1-c1ccc([C@H]2[C@@H](CO)N3CCCCN(C(=O)NC4CCCC4)C[C@@H]23)cc1	IDE exosite inh -19
COCC#Cc1ccc([C@@H]2[C@@H](CO)N3C(=O)CN(C(=O)Nc4ccccc4F)C[C@H]23)cc1	none
O=C(C[C@@H]1CC[C@@H]2[C@H](COC[C@H](O)CN2CCc2ccccc2)O1)NCCCN1CCOCC1	none
COc1ccc2c3c([nH]c2c1)[C@H](CO)N(C(C)=O)CC31CCN(Cc2cc(-c3ccccc3)on2)CC1	none
CC(C)NC(=O)N1CCCCN2[C@H](C1)[C@H](c1ccc(C#C[C@H](C)O)cc1)[C@@H]2CO	none
CN(C)C(=O)c1ccc(-c2ccc([C@@H]3[C@@H](CO)N(C(=O)Cc4ccccn4)[C@H]3C#N)cc2)cc1	none
C/C=C/c1ccc([C@@H]2[C@@H](CO)N3C(=O)CN(C(=O)Nc4ccccc4F)C[C@@H]23)cc1	none
CN(C)C(=O)c1ccc(-c2ccccc2[C@@H]2[C@@H](C#N)N(C(=O)C3CCC3)[C@H]2CO)cc1	none
COc1ccc(-c2ccc([C@@H]3[C@@H](CO)N(C(=O)C4CCOCC4)[C@H]3C#N)cc2)cc1	none
CN(C)C(=O)c1cccc(-c2ccc(C3[C@@H]4CN(C(=O)c5cnccn5)C[C@H]3N4)cc2)c1 (stereo partly specified)	none
CC(C)CC#Cc1ccc([C@H]2[C@@H](CO)N3C(=O)CN(C(=O)Nc4ccc(F)cc4)C[C@@H]23)cc1	none
CCc1cnc(N2[C@@H](C#N)[C@@H](c3ccc(C4=CCCC4)cc3)[C@@H]2CO)s1	none
CC(C)CC#Cc1ccc([C@H]2[C@H]3CN(C(=O)NC4CCCC4)CCCCN3[C@H]2CO)cc1	none
CCC(=O)N1CC(=O)N2[C@H](CO)[C@H](c3ccc(C#CC4CCCCC4)cc3)[C@@H]2C1	none
CCCNC(=O)N1CC(=O)N2[C@@H](CO)[C@H](c3ccc(-c4ccc(F)cc4)cc3)[C@@H]2C1	none

Screening data from PubChem BioAssay.
